FUS suppressor – FUS proteinopathy suppression in yeast | 390,000 compounds, 0.24% hits | S. cerevisiae FUS-expressing, growth rescue, OD600, 24 h | AID 1347120 | Potency, µM (doses to about 76.6 µM), usual class: activators; further: nearly all actives have a fitted effect of over 55% in size
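Yeast FUS proteinopathy model; galactose-induced FUS (2%), starting OD 0.005. Cpds in dilution series, 24hr, 30C, 99% humidity. Abs 600 nm growth. Pos ctrl CP55940 (top 92uM final); neg ctrl DMSO.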
ALOX12 inh – ALOX12 (human) lipoxygenase inhibition. AID 1671190. P18054. Potency, µM (doses to about 108 µM), most hits filed as inhibitors. purified 12hLO, xylenol orange hydroperoxide absorbance. 580,000 compounds, 1.1% hits
Target sequence (P18054 whole entry, looked up): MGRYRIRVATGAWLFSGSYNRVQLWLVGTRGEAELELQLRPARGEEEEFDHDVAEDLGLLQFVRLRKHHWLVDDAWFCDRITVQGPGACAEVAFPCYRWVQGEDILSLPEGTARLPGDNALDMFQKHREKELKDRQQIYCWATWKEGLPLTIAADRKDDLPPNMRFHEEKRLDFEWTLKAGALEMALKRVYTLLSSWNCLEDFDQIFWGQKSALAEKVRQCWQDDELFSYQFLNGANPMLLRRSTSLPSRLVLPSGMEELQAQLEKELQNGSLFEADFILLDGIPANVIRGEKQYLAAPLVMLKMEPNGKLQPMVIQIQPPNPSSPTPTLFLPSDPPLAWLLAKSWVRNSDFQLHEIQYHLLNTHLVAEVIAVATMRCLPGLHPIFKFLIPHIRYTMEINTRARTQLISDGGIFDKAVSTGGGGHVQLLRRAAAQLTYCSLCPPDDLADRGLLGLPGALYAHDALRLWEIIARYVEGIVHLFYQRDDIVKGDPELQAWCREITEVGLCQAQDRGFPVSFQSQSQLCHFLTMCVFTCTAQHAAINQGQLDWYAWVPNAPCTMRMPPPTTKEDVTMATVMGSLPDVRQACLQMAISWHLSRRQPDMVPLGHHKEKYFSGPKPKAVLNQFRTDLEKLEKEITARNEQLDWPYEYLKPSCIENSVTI
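Purified human 12hLO (150 nM final) in 25 mM Hepes, 0.01% Triton X-100, pH 7.0 was preincubated 15 min at room temperature with compound. Then 40 uM arachidonic acid was added, 30 min. Hydroperoxide was read by Fe-XO absorbance ratio 573/405 nm.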
Mito fusion act – mitochondrial division inhibition or fusion activation | 320,000 compounds, 0.23% hits | AID 485298 | S. cerevisiae fusion-defective mutant growth rescue, CellTiterGlo 48 h | Potency, µM (series often up to 46.1 µM), most hits filed as activators; further: nearly all actives have a fitted effect of over 45% in size
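Yeast fusion mutant, YPEG (non-fermentable carbon), compound, 48 h at 37C non-permissive; CellTiterGlo added, 10 min RT, luminescence read. Rescued growth = division inhibition.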
gsp antag – gsp mutant antagonism; gsp-mutant cells, cAMP HTRF, 30 min; Potency, µM (titrated, usually from 76.9 µM), most hits filed as inhibitors; 340,000 compounds, 0.4% hits; AID 624288; calls by dose curve; cell line not stated here;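 further: intracellular cAMP measured with PDE inhibitor Ro 20-1724 present during compound exposure; nearly all actives have a fitted effect of over 65% in size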
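Measurement of cellular cAMP by homogeneous time-resolved fluorescence following a 30 min compound exposure at 37C. The PDE inhibitor […] was present throughout; the assay buffer was DPBS with 0.05% BSA and 0.005% Tween 20.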
gsp ag – activates gsp, the McCune-Albright syndrome mutation | gsp mutant cells, cAMP HTRF, 30 min | Potency, µM (series often up to 76.9 µM), hits mostly activators | 340,000 compounds, 0.13% hits | AID 624287; active means well fitted activation curve with a large enough effect; inconclusive means small, poorly fitted or top-dose-only effect, or another doubt; inactive means no such curve, though single readings can be large or run the other way; cell line not stated here;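 further: phosphodiesterase inhibitor Ro 20-1724 added with compounds to block cAMP breakdown; nearly all actives have a fitted effect of over 60% in size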
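Cells stably selected in G418 were plated at 2000/well, grown 16-24 hr, then given compounds in DMSO with the PDE inhibitor […] (300 uM solution added) for 30 min at 37C; cAMP was read by HTRF.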
Of the large screens only hits and unclear results are named; the others gave an inactive call; ! = a repeat was not active. Shown are actives, neighbours in structure and some others; about 1.6% of the full set was active somewhere. Unless noted, the call rests on the fitted dose curve; in most records, active means well fitted curve in the direction sought with a large enough effect; inconclusive means small, poorly fitted or top-dose-only effect, or another doubt; inactive means no such curve, though single readings can be large; an effect the other way counts as inactive or inconclusive.

COC(=O)[C@H](CC(C)C)N1Cc2cc(OC)cc(OC)c2-c2ccccc2S1(=O)=O	ALOX12 inh 25µM (no result: Mito fusion act, gsp ag)
COc1ccc(C2CC(c3ccccc3)=NN2C(=O)COC(=O)c2cccnc2)cc1 (stereo not given)	none (no result: FUS suppressor)
CCC(CC)=NNc1cccc([N+](=O)[O-])c1	ALOX12 inh inconclusive (no result: FUS suppressor)
COC(=O)CCCCCCCCCC[N+]1(C)CCCCC1	ALOX12 inh inconclusive
COc1ccc(C2CC(c3ccc(Br)cc3)=NN2C(=O)c2cccnc2)cc1 (stereo not given)	ALOX12 inh inconclusive, Mito fusion act 17.8µM, gsp antag inconclusive, gsp ag inconclusive
O=C(O)c1ccc(COc2ccc3ccccc3c2/C=C2/NC(=O)N(c3ccccc3)C2=O)cc1	FUS suppressor 35µM, gsp antag inconclusive, gsp ag inconclusive
Cn1cc(/C=C2\SC(=O)N(c3ccccc3)C2=O)c2ccccc21	gsp antag 45µM
CCCCCCCCN1C(=O)[C@H](CC(=O)N2CCN(C(=O)OCC)CC2)C[C@@]2(C(=O)OC)CC(C)(C)CC=C12	FUS suppressor inconclusive (no result: Mito fusion act, gsp antag, gsp ag)
COc1ccccc1C(=O)NC[C@H]1Cn2c(-c3ccc(Cl)cc3)cnc2CO1	none (no result: FUS suppressor, Mito fusion act, gsp antag, gsp ag)
COCCOC(=O)C1=C(C)NC(C)=C(C(=O)OC/C=C/c2ccccc2)C1c1cccc([N+](=O)[O-])c1 (stereo not given)	Mito fusion act 5.8µM (no result: FUS suppressor, gsp antag, gsp ag)
Clc1ccccc1N/N=C/c1ccc2c(c1)OCO2	ALOX12 inh 35µM
Cc1cccc(C)c1NC(=O)C(CCc1ccccc1)N(C(=O)c1ccc(F)cc1)c1ccccc1F (stereo not given)	none (no result: FUS suppressor, Mito fusion act, gsp antag, gsp ag)
O=S(=O)(N[C@H]1CO[C@H]2[C@@H]1OC[C@@H]2n1nnnc1-c1ccc2c(c1)OCO2)c1ccc2ccccc2c1	none (no result: FUS suppressor, Mito fusion act, gsp antag, gsp ag)
Cc1ccc(OC(C)C(=O)NN)cc1 (stereo not given)	none (no result: FUS suppressor, Mito fusion act, gsp antag, gsp ag)
CCCCSc1n[nH]c(=S)c2nc[nH]c12	ALOX12 inh inconclusive, gsp ag inconclusive (no result: Mito fusion act)
COc1cccc(NC(=O)Nc2nc(SC(C)(C)C)ns2)c1	gsp antag 40µM
O=C(CCn1nnc2ccccc21)Nc1nnc(COc2ccccc2F)s1	none
Fc1ccc(N/N=C/c2ccc(F)c(F)c2)c(F)c1	ALOX12 inh 7.9µM (no result: FUS suppressor, Mito fusion act, gsp antag, gsp ag)
CCc1ccccc1S(=O)(=O)N1C[C@@H]2C(=O)N(C(CC)c3cccs3)C(=O)[C@@H]2C1 (stereo not given in full)	none (no result: FUS suppressor, Mito fusion act, gsp antag, gsp ag)
Cc1cc(=O)oc2cc(OCC(=O)NCc3cccc(C(F)(F)F)c3)ccc12	none (no result: FUS suppressor, Mito fusion act, gsp antag, gsp ag)
c1ccc(CN2CCN(c3ncnc4c3[nH]c3ccccc34)CC2)cc1	gsp antag 32µM (no result: FUS suppressor)
CC(=O)N1CCC(N[C@@H]2C[C@H](COc3cccc(C)n3)[C@@H](O)[C@H]2O)CC1	ALOX12 inh 16µM (no result: FUS suppressor, Mito fusion act, gsp antag, gsp ag)
COc1cc(OC)c(CC2C(=O)Nc3cc(Cl)ccc32)c(OC)c1 (stereo not given)	ALOX12 inh 17.8µM (no result: FUS suppressor, Mito fusion act, gsp antag, gsp ag)
CC(=O)N1CCc2cc(NC(=O)CNc3ccccc3OC(F)F)ccc21	none (no result: FUS suppressor, Mito fusion act, gsp antag, gsp ag)
CCc1cccc(C)c1NC(=O)Cn1c(N(C)Cc2ccccc2)nc(C)cc1=O	none (no result: FUS suppressor, Mito fusion act, gsp antag, gsp ag)
S=C(Nc1cccc2ccccc12)NC1CCCCC1	ALOX12 inh 45µM
COc1ccc(CNC(C)C(=O)Nc2ccc3ccccc3c2)cc1OC (stereo not given)	gsp antag 11µM
O=C(C1CCCN(c2ncnc3c2nc2n3CCCCC2)C1)N1CCN(c2cccc(Cl)c2)CC1 (stereo not given)	FUS suppressor inconclusive, Mito fusion act 8.9µM, gsp antag inconclusive
COc1ccc(C(=O)Nc2nc3c(s2)C[C@@H]2[C@](C)(CO)[C@H](O)CC[C@@]2(C)[C@@H]3CC(=O)NC(C)C)cc1	none (no result: FUS suppressor, Mito fusion act, gsp antag, gsp ag)
CCCCOc1ccc(C2C(=O)N(C3CCCCC3)CC(=O)N2CC2CCCO2)cc1 (stereo not given)	FUS suppressor 8.9µM
CCCn1c(SCC(=O)Nc2ccc(NC(C)=O)cc2)nc2c1c(=O)n(C)c(=O)n2C	gsp ag 17.8µM
C/C(=N\Nc1ccc(Br)cc1)c1ccc2c(c1)Cc1ccccc1-2	ALOX12 inh 10µM (no result: FUS suppressor, Mito fusion act, gsp antag, gsp ag)
NC(=O)c1ccc(NC(=O)c2cc(C3CC3)nc3ccccc23)cc1	none (no result: FUS suppressor, Mito fusion act, gsp antag, gsp ag)
Cc1noc(-c2ccc3c(c2)OCO3)c1C(=O)NCCSCc1ccccc1	ALOX12 inh 20µM (no result: FUS suppressor, Mito fusion act, gsp antag, gsp ag)
c1ccc2c(c1)[nH]c1c(N3CCC4(CC3)OCCO4)ncnc12	gsp antag 32µM (no result: ALOX12 inh)

High-throughput results deposited in PubChem BioAssay by National Center for Advancing Translational Sciences (NCATS).
